# Inconclusive results are not listed. Activity calls are given as the source filed them. The call rests on the fitted dose curve; in most records, active means well fitted inhibition curve with a large enough effect; inconclusive means small, poorly fitted or top-dose-only effect; inactive means flat fitted curve, though single readings scatter.
# Tests used:
# Assay in all cases: Cytotoxic Profiling of Annotated Libraries Using Quantitative High-Throughput Screening (AID 1296008); further: nearly all actives have a fitted effect of over 60% in size
# Details in all cases: Five cell lines viability, CellTiter-Glo ATP luminescence, 48-72 h; max response: hits give low values
# CRL-7250 = normal cell line; test system: CRL-7250
# How it was run: (§1)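 Cytotoxicity was measured as CellTiter-Glo ATP luminescence, read after 10 min at room temperature. Compound treatment of the cells lasted 48 or 72 hr at 37 degrees Celsius in a qHTS format.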
# HEK293 = test system: HEK293
# How it was run: as §1
# KB-3-1 = test system: KB-3-1
# How it was run: as §1
# On the % scale 0 is the no-effect control and ±100 the full control effect; potency means the concentration at half of the fitted maximal effect.
structure (smiles),measurement,setting,value
O=C(O)/C=C/c1ccc(O)c(O[C@@H]2O[C@H](CO)[C@@H](O)[C@H](O)[C@H]2O)c1,outcome,CRL-7250,inactive
same,max response,HEK293,-13.2% (inactive)
same,outcome,KB-3-1,inactive
COc1ccc(Cl)c(Nc2nc3ccccc3nc2NS(=O)(=O)c2cccc(NC(=O)C(C)(C)N)c2)c1,max response,CRL-7250,-18.5% (inactive)
same,max response,HEK293,-13.5% (inactive)
same,max response,KB-3-1,-5.68% (inactive)
CCC(C)C(=O)OC1CC(O)C23C4OCC5(C(O)CC2C1(C)C(O)O4)C3C(=O)CC1(C)C(c2ccoc2)CC2OC215 (configuration not stated),Potency,CRL-7250,3.55 µM (active)
same,Potency,HEK293,2.52 µM (active)
same,Potency,KB-3-1,1.78 µM (active)
CCOC(=O)CCN(C(=O)c1ccc2c(c1)nc(CNc1ccc(C(=N)N)cc1)n2C)c1ccccn1,max response,CRL-7250,2.71% (inactive)
same,max response,HEK293,-11% (inactive)
same,max response,KB-3-1,-6.67% (inactive)
CC(=O)O[C@@H]1C[C@H](O)[C@@]23CO[C@H](O)[C@]1(C)C2C[C@@H](O)[C@]1(C)C3C(=O)[C@H](OC(C)=O)[C@@]2(C)[C@H](c3ccoc3)C[C@H]3O[C@]321 (some centres not stated),Potency,CRL-7250,0.485 µM (active)
same,Potency,HEK293,0.343 µM (active)
same,Potency,KB-3-1,0.137 µM (active)
C[C@]12C[C@@H](O)[C@@H]3C[C@@]1(O[C@@H]1O[C@H](CO)[C@@H](O)[C@H](O)[C@H]1O)[C@]3(COC(=O)c1ccccc1)C(=O)O2,max response,CRL-7250,-9.75% (inactive)
same,outcome,HEK293,inactive
same,max response,KB-3-1,4.54% (inactive)
CN(C)c1ccc2c(c1)OC(N)=C(C#N)C2c1cccc(C(F)(F)F)c1 (configuration not stated),Potency,CRL-7250,1.64 µM (active)
same,Potency,HEK293,0.184 µM (active)
same,Potency,KB-3-1,0.291 µM (active)
Nc1ncnc2c([C@@H]3N[C@H](CO)[C@@H](O)[C@H]3O)c[nH]c12,max response,CRL-7250,-1.11% (inactive)
same,max response,HEK293,1.17% (inactive)
same,max response,KB-3-1,5.62% (inactive)
CCCC1(c2ccccc2)NC(=O)N(CC(=O)N(C)Cc2c(F)cccc2Cl)C1=O (configuration not stated),max response,CRL-7250,-1.75% (inactive)
same,max response,HEK293,-6.56% (inactive)
same,max response,KB-3-1,-1.57% (inactive)
COc1ccc(Oc2cc(C)c(-c3csc(NC(=O)c4ccncc4)n3)c(C)c2)cc1,Potency,CRL-7250,0.651 µM (active)
same,Potency,HEK293,0.326 µM (active)
same,Potency,KB-3-1,0.146 µM (active)
CCC[C@@H]1O[C@@H]2C[C@H]3[C@@H]4CCC5=CC(=O)C=C[C@]5(C)[C@H]4[C@@H](O)C[C@]3(C)[C@]2(C(=O)CO)O1,max response,CRL-7250,0.403% (inactive)
same,max response,HEK293,0.791% (inactive)
same,outcome,KB-3-1,inactive
COc1ccc(C2COc3cc(O)ccc3C2)c(O)c1 (configuration not stated),max response,CRL-7250,-2.17% (inactive)
same,max response,HEK293,-0.71% (inactive)
same,max response,KB-3-1,-10.5% (inactive)
O=C1CCC(=O)N(O)CCCCCNC(=O)CCC(=O)N(O)CCOCCNC(=O)CCC(=O)N(O)CCCCCN1,max response,CRL-7250,-5.63% (inactive)
same,max response,HEK293,1.01% (inactive)
same,outcome,KB-3-1,inactive
C=CC(=O)Nc1cccc(CN2C(=O)N(c3c(Cl)c(OC)cc(OC)c3Cl)Cc3cnc(NCCCCN(CC)CC)nc32)c1,Potency,CRL-7250,10.3 µM (active)
same,Potency,HEK293,16.4 µM (active)
same,Potency,KB-3-1,18.4 µM (active)
C/C=C1\[C@H](O[C@@H]2O[C@H](CO)[C@@H](O)[C@H](O)[C@H]2O)OC=C2C(=O)OCCc3ccc(O)c(c3)Oc3ccc(cc3)CCOC(=O)C[C@H]21,max response,CRL-7250,-21.9% (inactive)
same,max response,HEK293,-25.1% (inactive)
same,max response,KB-3-1,-9.35% (inactive)
C=C1CCC2C(C)(COC(C)=O)CCCC2(C)C1CCC(C)CC(=O)O (configuration not stated),max response,CRL-7250,-3% (inactive)
same,outcome,HEK293,inactive
same,max response,KB-3-1,8.96% (inactive)
CCN1CCN(Cc2ccc(Nc3ncc(F)c(-c4cc(F)c5nc(C)n(C(C)C)c5c4)n3)nc2)CC1,max response,CRL-7250,-7.11% (inactive)
same,Potency,HEK293,3.66 µM (active)
same,Potency,KB-3-1,6.51 µM (active)
CC1CC2OC3(OC2C(C)(C)O)C1C1(C)CCC24CC25CCC(O[C@@H]2OC[C@@H](O)[C@H](O)[C@H]2O)C(C)(C)C5CC=C4C1(C)C3O (some centres not stated),max response,CRL-7250,-7.03% (inactive)
same,outcome,HEK293,inactive
same,max response,KB-3-1,5.34% (inactive)
Cn1cncc1C(N)(c1ccc(Cl)cc1)c1ccc2c(c1)c(-c1cccc(Cl)c1)cc(=O)n2C (configuration not stated),Potency,CRL-7250,23.1 µM (active)
same,Potency,HEK293,0.259 µM (active)
same,Potency,KB-3-1,16.4 µM (active)
COc1cc(Nc2nc3ccccc3nc2NS(=O)(=O)c2ccc(NC(=O)c3ccc(OC)c(C)c3)cc2)cc(OC)c1,max response,CRL-7250,-3.06% (inactive)
same,max response,HEK293,1.81% (inactive)
same,outcome,KB-3-1,inactive
CC/C=C\CCO[C@@H]1O[C@H](CO[C@@H]2OC[C@H](O)[C@H](O)[C@H]2O)[C@@H](O)[C@H](O)[C@H]1O,outcome,CRL-7250,inactive
same,outcome,HEK293,inactive
same,outcome,KB-3-1,inactive
CCC(C)C(=O)O[C@H]1CCC=C2C=C[C@H](C)[C@H](CC[C@@H](O)C[C@@H](O)CC(=O)O)[C@H]21 (some centres not stated),Potency,CRL-7250,7.96 µM (active)
same,max response,HEK293,0.832% (inactive)
same,max response,KB-3-1,7.29% (inactive)
CCc1cccc(CC)c1NC(=O)c1nn(C)c2c1CCc1cnc(Nc3ccc(C(=O)NC4CCN(C)CC4)cc3OC(F)(F)F)nc1-2,max response,CRL-7250,-0.147% (inactive)
same,Potency,HEK293,1.78 µM (active)
same,Potency,KB-3-1,5.63 µM (active)
CC1(C)CCC2(C(=O)OC3OC(CO)C(O)C(O)C3O)CCC3(C)C(=CCC4C5(C)CCC(O)C(C)(C(=O)O)C5CCC43C)C2C1O (configuration not stated),max response,CRL-7250,3.57% (inactive)
same,max response,HEK293,4.09% (inactive)
same,max response,KB-3-1,1.65% (inactive)
COc1cc(Br)c(S(=O)(=O)Nc2ccc(C(F)(F)F)c(O[C@@H]3CCN(C)C3)c2)cc1OC,max response,CRL-7250,-0.0326% (inactive)
same,max response,HEK293,-36.5% (inactive)
same,max response,KB-3-1,-11.3% (inactive)
COc1cc2ncnc(Nc3ccc(O)cc3)c2cc1OC,outcome,CRL-7250,inactive
same,max response,HEK293,-8.09% (inactive)
same,max response,KB-3-1,3.01% (inactive)
C/C=C/c1ccc2oc(-c3ccc(O)c(OC)c3)c(C)c2c1,max response,CRL-7250,-27.9% (inactive)
same,max response,HEK293,-4.11% (inactive)
same,max response,KB-3-1,6.52% (inactive)
CC1(C)CC[C@]2(C(=O)O[C@@H]3O[C@H](CO)[C@@H](O)[C@H](O)[C@H]3O)CC[C@]3(C)C(=CCC4[C@@]5(C)C[C@@H](O)[C@H](O)[C@](C)(C=O)C5CC[C@]43C)[C@@H]2[C@@H]1O (some centres not stated),outcome,CRL-7250,inactive
same,max response,HEK293,-5.81% (inactive)
same,outcome,KB-3-1,inactive
Nc1nccn2c(C3CCC(C(=O)O)CC3)nc(-c3cc4cccc(Cl)c4[nH]3)c12 (configuration not stated),Potency,CRL-7250,1.46 µM (active)
same,Potency,HEK293,5.17 µM (active)
same,Potency,KB-3-1,1.84 µM (active)
C=CC1C(OC2OC(CO)C(O)C(O)C2O)OC=C(C(=O)OC)C1CC1CC(=O)CC(CCc2ccc(O)cc2)O1 (configuration not stated),max response,CRL-7250,3.27% (inactive)
same,max response,HEK293,-3.27% (inactive)
same,max response,KB-3-1,0.837% (inactive)
CC1(C)C[C@H](O)C[C@@]2(C)OC(=O)C=C12,max response,CRL-7250,1.12% (inactive)
same,outcome,HEK293,inactive
same,outcome,KB-3-1,inactive
COc1cc(Br)c(Nc2nc(-c3c(C)nc4ncccn34)cs2)c(Br)c1,Potency,CRL-7250,4.61 µM (active)
same,Potency,HEK293,5.8 µM (active)
same,Potency,KB-3-1,2.31 µM (active)
CCCN1CCC(c2cccc(S(C)(=O)=O)c2)CC1,max response,CRL-7250,-0.494% (inactive)
same,max response,HEK293,-1.41% (inactive)
same,max response,KB-3-1,-3.93% (inactive)
C[C@H](NC(c1cccc(C[P+](=O)O)c1)[C@H](C)O)c1ccc(Cl)c(Cl)c1 (some centres not stated),outcome,CRL-7250,inactive
same,max response,HEK293,-17.8% (inactive)
same,outcome,KB-3-1,inactive
C=C1CC23CC1CCC2C12OC(=O)C(C)(CCC1O)C2C3C(=O)O (configuration not stated),outcome,CRL-7250,inactive
same,max response,HEK293,2.62% (inactive)
same,outcome,KB-3-1,inactive
C[C@H](Oc1ccc(S(C)(=O)=O)cc1C(=O)N1CCN(c2ncc(C(F)(F)F)cc2F)CC1)C(F)(F)F,outcome,CRL-7250,inactive
same,max response,HEK293,-24.7% (inactive)
same,max response,KB-3-1,4.57% (inactive)
CC/C=C\C/C=C\C/C=C\CCCCCCCC(=O)OCC(O)COC1OC(CO)C(O)C(O)C1O (configuration not stated),max response,CRL-7250,-2.54% (inactive)
same,max response,HEK293,-1.09% (inactive)
same,outcome,KB-3-1,inactive
Nc1nc2c(c(=O)[nH]1)C[C@@H](CCc1ccc(C(=O)N[C@@H](CCC(=O)O)C(=O)O)cc1)CN2,Potency,CRL-7250,0.116 µM (active)
same,Potency,HEK293,0.206 µM (active)
same,Potency,KB-3-1,0.058 µM (active)
Nc1nc2c(ncn2[C@@H]2O[C@H](CO)[C@@H](O)[C@H]2O)c(=O)[nH]1,max response,CRL-7250,-5% (inactive)
same,max response,HEK293,-9.89% (inactive)
same,max response,KB-3-1,4.1% (inactive)
CN(C)C/C=C/C(=O)Nc1cccc(C(=O)Nc2ccc(Nc3nccc(-c4cccnc4)n3)cc2)c1,Potency,CRL-7250,7.31 µM (active)
same,Potency,HEK293,5.8 µM (active)
same,Potency,KB-3-1,3.66 µM (active)
O=C1NC(=O)C(c2cn3c4c(cccc24)CCC3)C1c1c[nH]c2ccccc12 (configuration not stated),Potency,CRL-7250,5.8 µM (active)
same,Potency,HEK293,1.03 µM (active)
same,Potency,KB-3-1,1.3 µM (active)
c1cc(Nc2cc(C3CC3)[nH]n2)nc(Nc2ccc3nc[nH]c3c2)n1,Potency,CRL-7250,0.82 µM (active)
same,Potency,HEK293,1.16 µM (active)
same,Potency,KB-3-1,1.3 µM (active)
CC1(C)CC[C@]2(C(=O)O[C@@H]3O[C@H](CO)[C@@H](O)[C@H](O)[C@H]3O)CC[C@]3(C)C(=CCC4[C@@]5(C)CC[C@H](O[C@@H]6O[C@H](C(=O)O)[C@@H](O)[C@H](O[C@@H]7O[C@H](CO)[C@H](O)[C@H](O)[C@H]7O)[C@H]6O)C(C)(C)C5CC[C@]43C)C2C1 (some centres not stated),max response,CRL-7250,-0.842% (inactive)
same,max response,HEK293,1.5% (inactive)
same,max response,KB-3-1,3.29% (inactive)
C=C[C@H]1C(O[C@@H]2O[C@H](CO)[C@@H](O)[C@H](O)[C@H]2O)OC=C2C(=O)N3CCc4c([nH]c5ccccc45)C3CC21 (some centres not stated),outcome,CRL-7250,inactive
same,outcome,HEK293,inactive
same,outcome,KB-3-1,inactive
CC(C)C[C@H](CC(=O)NO)C(=O)N[C@@H](Cc1ccc2ccccc2c1)C(=O)N[C@@H](C)C(=O)NCCN,max response,CRL-7250,-4.14% (inactive)
same,max response,HEK293,0.393% (inactive)
same,max response,KB-3-1,7.03% (inactive)
COc1ccc(CCO[C@@H]2CCCC[C@H]2N2CC[C@@H](O)C2)cc1OC,max response,CRL-7250,-6.87% (inactive)
same,max response,HEK293,2.72% (inactive)
same,max response,KB-3-1,4.12% (inactive)
CC1CCC2(C(=O)O)CCC3(C)C(=CCC4C5(C)CCC(OC(=O)/C=C/c6ccccc6)C(C)(C)C5CCC43C)C2C1C (configuration not stated),outcome,CRL-7250,inactive
same,max response,HEK293,-4.63% (inactive)
same,max response,KB-3-1,3.54% (inactive)
C[C@H](NC(c1cccc2[nH]c(=O)c(=O)[nH]c12)P(=O)(O)O)c1ccc(Br)cc1 (some centres not stated),max response,CRL-7250,-1.1% (inactive)
same,max response,HEK293,1.8% (inactive)
same,outcome,KB-3-1,inactive
CC(C)NCC(C(=O)N1CCN(c2ncnc3c2C(C)CC3O)CC1)c1ccc(Cl)cc1 (configuration not stated),max response,CRL-7250,-1.68% (inactive)
same,Potency,HEK293,0.58 µM (active)
same,max response,KB-3-1,-24.2% (inactive)

# Reference: PubChem BioAssay (NCATS)
